Data on nine compounds can be found in ChEMBL document CHEMBL1961873, “Compounds: GSK PKIS; Assays: Nanosyn kinase panel” (2012).

Experiment [1] has as its target Mast/stem cell growth factor receptor Kit (Homo sapiens) (UniProt P10721). To be noted: at 1 µM.
In experiment [2] the test system is Mast/stem cell growth factor receptor Kit (Homo sapiens), P10721 [D816V]. The note with it: at 0.1 µM.
The test system is the same in experiment [3]. To be noted: at 1 µM.
The test system of experiment [4] is Mast/stem cell growth factor receptor Kit (Homo sapiens), P10721 [T670I]. To be noted: at 0.1 µM.
The test system is the same in experiment [5]. The note with it: at 1 µM.
Experiment [6] deals with Mast/stem cell growth factor receptor Kit (Homo sapiens), P10721 [V560G]. The note with it: at 0.1 µM.
Experiment [7] shares this test system. To be noted: at 1 µM.
Experiment [8] addresses Tyrosine-protein kinase Lck (Homo sapiens) (UniProt P06239). To be noted: at 0.1 µM.
Experiment [9] shares this target. To be noted: at 1 µM.
For experiment [10], the target named is Leukocyte tyrosine kinase receptor (Homo sapiens) (UniProt P29376). The note with it: at 0.1 µM.
Experiment [11] shares this target. The note with it: at 1 µM.
Experiment [12] addresses Tyrosine-protein kinase Lyn (Homo sapiens) (UniProt P07948). To be noted: at 0.1 µM.
The target is the same in experiment [13]. To be noted: at 1 µM.
Experiment [14] has the same target. To be noted: at 0.1 µM. The source holds these as a separate data set.
Experiment [15] shares this target. The note with it: at 1 µM. This is another data set of the same source.
The target of experiment [16] is T1, Tyrosine-protein kinase Mer (Homo sapiens) (UniProt Q12866).
T1 sequence (whole entry): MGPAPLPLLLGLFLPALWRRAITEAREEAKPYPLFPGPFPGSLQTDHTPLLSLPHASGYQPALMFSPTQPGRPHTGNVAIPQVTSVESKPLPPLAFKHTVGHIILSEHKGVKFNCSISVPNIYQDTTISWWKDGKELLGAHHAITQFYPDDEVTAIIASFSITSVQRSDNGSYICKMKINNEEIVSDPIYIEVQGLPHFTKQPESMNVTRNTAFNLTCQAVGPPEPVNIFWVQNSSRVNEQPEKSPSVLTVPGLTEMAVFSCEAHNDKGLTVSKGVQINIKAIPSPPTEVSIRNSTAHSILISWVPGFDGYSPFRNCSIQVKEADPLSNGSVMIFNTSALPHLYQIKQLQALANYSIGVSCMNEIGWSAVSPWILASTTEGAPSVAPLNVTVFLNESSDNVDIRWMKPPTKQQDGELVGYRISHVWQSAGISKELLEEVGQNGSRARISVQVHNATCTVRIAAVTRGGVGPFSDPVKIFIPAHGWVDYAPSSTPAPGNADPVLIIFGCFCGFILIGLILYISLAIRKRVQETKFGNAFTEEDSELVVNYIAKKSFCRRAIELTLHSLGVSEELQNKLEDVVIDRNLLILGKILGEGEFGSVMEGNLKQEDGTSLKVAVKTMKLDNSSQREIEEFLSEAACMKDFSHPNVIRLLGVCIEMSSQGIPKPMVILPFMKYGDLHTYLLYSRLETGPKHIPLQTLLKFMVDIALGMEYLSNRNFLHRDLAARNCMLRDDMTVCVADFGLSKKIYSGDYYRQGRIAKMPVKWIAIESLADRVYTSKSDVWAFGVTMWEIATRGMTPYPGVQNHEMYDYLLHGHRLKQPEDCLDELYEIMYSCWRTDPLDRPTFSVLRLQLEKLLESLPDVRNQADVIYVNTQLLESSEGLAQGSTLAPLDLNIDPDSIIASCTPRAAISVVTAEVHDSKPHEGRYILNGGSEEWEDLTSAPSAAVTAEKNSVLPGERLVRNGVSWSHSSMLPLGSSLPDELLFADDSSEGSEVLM
The note with it: at 0.1 µM.

Experiment [17] concerns the target T1, Tyrosine-protein kinase Mer (Homo sapiens). To be noted: at 1 µM.
Experiment [18] concerns the target Hepatocyte growth factor receptor (Homo sapiens) (UniProt P08581). To be noted: at 0.1 µM.
Experiment [19] shares this target. To be noted: at 1 µM.
The target in experiment [20] is T2, Muscle, skeletal receptor tyrosine-protein kinase (Homo sapiens) (UniProt O15146).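 Note: values are mean inhibition of MuSK from the GSK PKIS kinase screening panel.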
T2 sequence (whole entry): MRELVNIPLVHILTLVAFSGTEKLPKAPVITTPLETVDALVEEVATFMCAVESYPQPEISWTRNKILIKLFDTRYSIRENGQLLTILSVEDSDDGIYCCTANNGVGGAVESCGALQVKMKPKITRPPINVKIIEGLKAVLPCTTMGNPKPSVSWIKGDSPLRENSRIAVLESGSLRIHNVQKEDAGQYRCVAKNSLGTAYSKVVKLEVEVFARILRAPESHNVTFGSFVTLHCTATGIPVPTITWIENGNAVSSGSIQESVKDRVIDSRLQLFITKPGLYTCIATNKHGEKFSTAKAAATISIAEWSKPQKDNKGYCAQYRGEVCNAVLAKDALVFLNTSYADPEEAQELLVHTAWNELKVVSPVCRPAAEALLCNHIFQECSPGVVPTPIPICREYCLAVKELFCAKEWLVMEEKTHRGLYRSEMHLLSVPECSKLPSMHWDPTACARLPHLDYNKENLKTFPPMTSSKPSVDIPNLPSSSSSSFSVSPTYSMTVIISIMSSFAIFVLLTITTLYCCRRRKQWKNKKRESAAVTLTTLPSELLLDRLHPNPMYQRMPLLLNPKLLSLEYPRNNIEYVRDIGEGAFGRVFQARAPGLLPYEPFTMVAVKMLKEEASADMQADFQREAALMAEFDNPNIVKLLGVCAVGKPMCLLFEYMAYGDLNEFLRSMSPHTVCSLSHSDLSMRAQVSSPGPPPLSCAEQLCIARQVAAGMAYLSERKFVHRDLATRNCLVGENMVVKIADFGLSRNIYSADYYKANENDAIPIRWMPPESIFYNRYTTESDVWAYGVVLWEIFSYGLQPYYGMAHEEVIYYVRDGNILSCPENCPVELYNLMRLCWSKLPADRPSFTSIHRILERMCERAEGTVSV
The note with it: at 0.1 µM.

Sequence of Leukocyte tyrosine kinase receptor (Homo sapiens) (P29376 whole entry): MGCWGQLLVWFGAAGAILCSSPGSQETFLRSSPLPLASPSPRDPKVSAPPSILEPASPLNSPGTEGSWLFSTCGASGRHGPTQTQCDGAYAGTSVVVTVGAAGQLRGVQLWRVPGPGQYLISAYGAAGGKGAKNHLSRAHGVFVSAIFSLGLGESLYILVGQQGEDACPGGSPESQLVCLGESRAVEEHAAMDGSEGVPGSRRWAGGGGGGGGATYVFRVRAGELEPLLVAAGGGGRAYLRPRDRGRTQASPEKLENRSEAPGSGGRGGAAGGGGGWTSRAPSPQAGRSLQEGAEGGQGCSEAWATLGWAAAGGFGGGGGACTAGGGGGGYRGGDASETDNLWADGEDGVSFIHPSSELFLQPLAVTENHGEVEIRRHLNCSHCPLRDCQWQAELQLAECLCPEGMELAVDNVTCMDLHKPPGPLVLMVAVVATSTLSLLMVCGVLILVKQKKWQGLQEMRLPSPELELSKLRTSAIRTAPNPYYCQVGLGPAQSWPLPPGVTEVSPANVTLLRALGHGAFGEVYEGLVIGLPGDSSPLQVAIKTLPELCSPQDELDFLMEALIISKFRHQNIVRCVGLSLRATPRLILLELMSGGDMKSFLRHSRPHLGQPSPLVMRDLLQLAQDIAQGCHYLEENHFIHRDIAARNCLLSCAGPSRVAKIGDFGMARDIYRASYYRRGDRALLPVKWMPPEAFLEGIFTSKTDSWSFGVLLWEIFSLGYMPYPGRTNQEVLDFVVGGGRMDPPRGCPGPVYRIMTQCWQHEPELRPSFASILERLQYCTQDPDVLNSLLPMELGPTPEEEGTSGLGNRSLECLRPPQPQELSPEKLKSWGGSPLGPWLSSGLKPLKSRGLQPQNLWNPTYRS
Sequence of Mast/stem cell growth factor receptor Kit (Homo sapiens) (P10721 whole entry): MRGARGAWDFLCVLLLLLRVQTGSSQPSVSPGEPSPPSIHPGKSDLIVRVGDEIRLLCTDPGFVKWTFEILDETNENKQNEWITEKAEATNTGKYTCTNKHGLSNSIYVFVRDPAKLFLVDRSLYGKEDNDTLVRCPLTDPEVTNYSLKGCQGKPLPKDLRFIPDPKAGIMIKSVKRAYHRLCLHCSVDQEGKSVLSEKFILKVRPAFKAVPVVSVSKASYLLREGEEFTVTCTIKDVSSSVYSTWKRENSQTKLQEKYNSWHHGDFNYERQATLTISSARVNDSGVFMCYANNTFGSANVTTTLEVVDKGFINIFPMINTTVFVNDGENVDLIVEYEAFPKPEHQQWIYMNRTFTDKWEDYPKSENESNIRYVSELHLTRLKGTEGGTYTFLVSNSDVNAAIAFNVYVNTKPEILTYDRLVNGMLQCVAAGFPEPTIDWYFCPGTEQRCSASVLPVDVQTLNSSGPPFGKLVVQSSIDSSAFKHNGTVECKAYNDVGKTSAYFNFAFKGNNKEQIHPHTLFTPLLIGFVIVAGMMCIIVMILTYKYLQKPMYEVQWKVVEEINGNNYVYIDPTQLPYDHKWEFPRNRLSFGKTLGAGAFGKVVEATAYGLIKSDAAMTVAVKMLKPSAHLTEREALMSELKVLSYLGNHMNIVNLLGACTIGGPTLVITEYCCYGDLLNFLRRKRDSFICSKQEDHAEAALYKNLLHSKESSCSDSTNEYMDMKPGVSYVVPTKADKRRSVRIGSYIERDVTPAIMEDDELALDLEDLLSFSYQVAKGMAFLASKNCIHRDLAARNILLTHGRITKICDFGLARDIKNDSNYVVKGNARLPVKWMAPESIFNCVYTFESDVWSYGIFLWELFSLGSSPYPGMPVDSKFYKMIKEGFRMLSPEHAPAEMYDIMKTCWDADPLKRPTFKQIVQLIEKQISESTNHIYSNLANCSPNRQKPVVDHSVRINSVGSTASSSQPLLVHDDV
Sequence of Tyrosine-protein kinase Lyn (Homo sapiens) (P07948 2-512 limits assumed): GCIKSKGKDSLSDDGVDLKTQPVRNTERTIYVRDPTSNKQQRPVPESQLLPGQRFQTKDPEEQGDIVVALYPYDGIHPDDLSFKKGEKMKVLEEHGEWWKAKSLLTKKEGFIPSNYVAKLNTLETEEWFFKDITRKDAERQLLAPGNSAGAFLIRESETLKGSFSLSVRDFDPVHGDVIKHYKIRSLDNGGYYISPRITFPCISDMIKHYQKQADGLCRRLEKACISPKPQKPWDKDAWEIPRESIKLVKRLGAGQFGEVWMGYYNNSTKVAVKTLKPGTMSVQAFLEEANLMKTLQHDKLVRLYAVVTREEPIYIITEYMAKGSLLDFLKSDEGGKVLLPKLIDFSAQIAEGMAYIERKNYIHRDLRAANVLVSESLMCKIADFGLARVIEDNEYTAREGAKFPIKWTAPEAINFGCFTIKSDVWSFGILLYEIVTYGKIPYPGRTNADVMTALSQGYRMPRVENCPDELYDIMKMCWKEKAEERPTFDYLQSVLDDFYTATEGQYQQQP
Sequence of Tyrosine-protein kinase Lck (Homo sapiens) (P06239 2-509 limits assumed): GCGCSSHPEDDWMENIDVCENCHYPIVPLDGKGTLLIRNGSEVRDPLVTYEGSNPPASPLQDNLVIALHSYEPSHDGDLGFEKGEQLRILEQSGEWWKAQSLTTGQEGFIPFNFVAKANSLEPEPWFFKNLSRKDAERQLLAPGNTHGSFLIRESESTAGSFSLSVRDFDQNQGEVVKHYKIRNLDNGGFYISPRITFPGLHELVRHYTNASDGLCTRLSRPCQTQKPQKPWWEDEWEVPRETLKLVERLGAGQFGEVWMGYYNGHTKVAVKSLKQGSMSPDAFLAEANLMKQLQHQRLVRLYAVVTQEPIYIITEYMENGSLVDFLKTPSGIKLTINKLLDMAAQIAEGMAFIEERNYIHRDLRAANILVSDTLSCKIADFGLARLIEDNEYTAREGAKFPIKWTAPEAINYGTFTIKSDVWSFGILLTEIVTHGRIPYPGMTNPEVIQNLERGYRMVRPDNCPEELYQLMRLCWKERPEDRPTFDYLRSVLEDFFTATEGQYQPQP
Sequence of Hepatocyte growth factor receptor (Homo sapiens) (P08581 whole entry): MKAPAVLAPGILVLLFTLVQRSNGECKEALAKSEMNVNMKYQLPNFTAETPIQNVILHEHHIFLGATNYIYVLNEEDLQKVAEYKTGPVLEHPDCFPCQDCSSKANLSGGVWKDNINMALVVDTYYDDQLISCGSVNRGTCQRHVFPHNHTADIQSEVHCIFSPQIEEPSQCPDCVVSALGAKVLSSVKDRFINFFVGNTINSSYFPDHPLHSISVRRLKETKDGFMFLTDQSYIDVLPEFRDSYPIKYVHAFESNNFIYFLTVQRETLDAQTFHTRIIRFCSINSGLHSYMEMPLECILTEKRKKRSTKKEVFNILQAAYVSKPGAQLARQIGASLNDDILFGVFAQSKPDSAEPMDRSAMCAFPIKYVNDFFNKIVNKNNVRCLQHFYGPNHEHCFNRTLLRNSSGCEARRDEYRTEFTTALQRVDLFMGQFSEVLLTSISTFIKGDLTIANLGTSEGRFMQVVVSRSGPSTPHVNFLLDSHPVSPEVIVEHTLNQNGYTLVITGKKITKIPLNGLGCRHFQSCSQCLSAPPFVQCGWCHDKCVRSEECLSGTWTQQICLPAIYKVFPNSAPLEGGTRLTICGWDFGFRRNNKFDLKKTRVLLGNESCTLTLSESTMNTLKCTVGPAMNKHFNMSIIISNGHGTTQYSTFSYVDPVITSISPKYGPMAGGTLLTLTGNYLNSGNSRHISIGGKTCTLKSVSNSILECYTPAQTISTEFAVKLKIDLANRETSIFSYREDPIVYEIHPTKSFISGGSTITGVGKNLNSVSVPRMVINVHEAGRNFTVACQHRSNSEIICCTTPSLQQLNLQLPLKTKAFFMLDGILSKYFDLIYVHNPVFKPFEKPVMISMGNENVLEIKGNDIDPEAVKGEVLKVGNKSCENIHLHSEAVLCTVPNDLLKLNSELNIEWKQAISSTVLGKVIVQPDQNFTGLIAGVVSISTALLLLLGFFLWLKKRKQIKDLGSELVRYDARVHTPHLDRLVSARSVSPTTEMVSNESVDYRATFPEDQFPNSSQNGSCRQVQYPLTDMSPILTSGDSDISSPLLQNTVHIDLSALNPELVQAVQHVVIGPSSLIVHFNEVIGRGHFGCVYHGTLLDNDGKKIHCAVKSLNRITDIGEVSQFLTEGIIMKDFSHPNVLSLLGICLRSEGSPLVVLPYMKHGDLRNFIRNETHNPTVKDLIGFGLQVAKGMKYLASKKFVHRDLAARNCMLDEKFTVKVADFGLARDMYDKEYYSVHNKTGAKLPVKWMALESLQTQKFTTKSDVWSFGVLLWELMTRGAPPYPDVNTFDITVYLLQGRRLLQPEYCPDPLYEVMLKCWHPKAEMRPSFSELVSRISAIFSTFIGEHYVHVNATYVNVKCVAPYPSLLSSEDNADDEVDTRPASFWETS
Sequence of Mast/stem cell growth factor receptor Kit (Homo sapiens), P10721 [D816V] (P10721 whole entry D816V): as the sequence (P10721 whole entry) above, with D816V counted along it
Sequence of Mast/stem cell growth factor receptor Kit (Homo sapiens), P10721 [T670I] (P10721 whole entry T670I): as the sequence (P10721 whole entry) above, with T670I counted along it
Sequence of Mast/stem cell growth factor receptor Kit (Homo sapiens), P10721 [V560G] (P10721 whole entry V560G): as the sequence (P10721 whole entry) above, with V560G counted along it

In general, inhibition refers to the relative decrease from the control value, in per cent. For the compound `COC(=O)c1sc(-n2cnc3cc(OC)c(OC)cc32)cc1OCc1ccccc1C(F)(F)F`, the inhibition is 11.8% in experiment [1]; 2.28% in [2]; 2.88% in [3]; 4.55% in [4]; 7.23% in experiment [5]; -0.04% in [6]. Further, the inhibition in [7] came to 2.01%; in experiment [8], 4.87%; in experiment [9], 32.2%; in experiment [10], 5.2%; in [11], 6.79%; in experiment [12] it was 9.46%. Moreover, the inhibition in experiment [13] is 19.6%; in experiment [14], 6.71%; in experiment [15], 14.7%; in experiment [16], 1.24%; in [17], 2.08%; in experiment [18], -0.86%. The inhibition in experiment [19] was determined as 6.35%; in [20], 15.4%.
In the case of `COc1cccc(-n2ncc3c(N/N=C/c4ccc(F)cc4)ncnc32)c1`, the inhibition in [1] is 17.1%; in experiment [2] it was 7.16%; in experiment [3], 7.84%; in experiment [4], 5.29%; in experiment [5], 5.91%; in experiment [6], -0.37%. In addition, the inhibition in experiment [7] is 5.46%; in [8] it was 13.5%; in [9] it was 45.5%; in experiment [10] it was 4.1%; in [11] it was 3.69%; in [12], 19.6%. The inhibition in experiment [13] amounted to 48.7%; in experiment [14] it was 14.6%; in [15], 43.9%; in experiment [16], 3.7%; in experiment [17], 5.19%; in [18], 2.87%. Moreover, the inhibition in experiment [19] is 16.6%; in experiment [20], 3.89%.
Take `CNC(=O)c1cc(-c2ccc(F)cc2)cc(-c2ccc(S(=O)(=O)N3CCCC3)cc2)c1N`: the inhibition in experiment [1] is 3.53%; in experiment [2], 3.32%; in experiment [3], 1.27%; in experiment [4] it was 3.02%; in experiment [5], 1.68%; in [6], -2.57%. The inhibition in experiment [7] was 1.97%; in [8], 2.58%; in experiment [9], 2.91%; in experiment [10] it was 2.81%; in experiment [11] it was 3.29%; in [12], 2.72%. Further, the inhibition in experiment [13] was 2.56%; in experiment [14] it was 1.59%; in experiment [15] it was 1.39%; in experiment [16], 0.74%; in experiment [17] it was 2.3%; in [18], 3.93%. The inhibition came to 5.04% in experiment [19] and 2.8% in experiment [20].
On to `CNC(=O)c1cccc(C#Cc2cncnc2Nc2ccc(OCc3cccc(F)c3)c(Cl)c2)c1`, for which the inhibition in [1] worked out at 8.09%; in [2], 0.89%; in [3], 3.12%; in [4] it was 0.83%; in experiment [5], 3.3%; in [6], 1.32%. The inhibition came to 5.48% in [7]; 1.2% in [8]; 1.35% in experiment [9]; 1.28% in experiment [10]; 0.16% in experiment [11]; 3.69% in experiment [12]. For the same compound, the inhibition was found to be 5.89% in experiment [13]; 2.02% in experiment [14]; 2.83% in experiment [15]; 1.54% in [16]; 2.26% in [17]; 3.13% in experiment [18]. For the same compound, the inhibition in experiment [19] was 5.11%; in [20], -0.28%.
In the case of `Fc1ccc(-c2cc(-c3c[nH]nc3-c3ccccn3)ccn2)cc1`, the inhibition in [1] is 6.81%; in [2], 1.94%; in [3], 4.27%; in experiment [4], 4.29%; in experiment [5], 8.03%; in [6], -3.44%. The inhibition stood at 1.08% in experiment [7]; 1.94% in [8]; 2.35% in experiment [9]; 4.6% in [10]; 5.88% in experiment [11]; 6.32% in experiment [12]. In addition, the inhibition stood at 8.49% in [13]; 5.14% in experiment [14]; 7.44% in [15]; 1.96% in experiment [16]; 2% in experiment [17]; 6.72% in [18]. The inhibition is 8.44% in experiment [19] and 2.06% in [20].
Take `CN(C)CCOc1ccc(-c2nc(-c3ccncc3)c(-c3ccc4c(c3)CC/C4=N\O)[nH]2)cc1`: the inhibition in [1] came to 5.36%; in experiment [2] it was 1.54%; in experiment [3], 6.73%; in experiment [4] it was 3.27%; in experiment [5], 9.66%; in experiment [6] it was 1.4%. For the same compound, the inhibition in [7] worked out at 5.96%; in [8] it was 2.08%; in [9] it was 13.5%; in [10], 2.54%; in [11] it was 8.56%; in experiment [12], 6.26%. In addition, the inhibition in experiment [13] turned out to be 8.56%; in [14], 2.81%; in [15], 6.8%; in experiment [16] it was 0.89%; in experiment [17], 4.76%; in experiment [18], 3.76%. Besides, the inhibition in [19] came out at 13.3%; in [20], 2.95%.
In the case of `Nc1ncc(-c2cccc(S(N)(=O)=O)c2)c2scc(-c3ccc(F)c(Cl)c3)c12`, the inhibition in experiment [1] is 98.1%; in experiment [2], -0.67%; in experiment [3], 5.44%; in [4] it was 3.88%; in experiment [5] it was 5.82%; in experiment [6], 3.89%. The inhibition was determined as 50.5% in experiment [7]; 12.9% in [8]; 52.4% in experiment [9]; 10.7% in experiment [10]; 54.6% in experiment [11]; 14% in experiment [12]. Also, the inhibition in experiment [13] is 56.7%; in experiment [14] it was 10.5%; in experiment [15], 50%; in [16] it was 0.36%; in experiment [17], 10.6%; in experiment [18], 4.62%. The inhibition in [19] stood at 3.25%; in experiment [20] it was 2.5%.
Consider `O=S(=O)(CCNCc1ccc(-c2ccc3ncnc(Nc4ccc(OCc5cccc(F)c5)c(Cl)c4)c3c2)o1)c1ccccc1`, for which the inhibition in experiment [1] came to 9.57%; in experiment [2], 3.44%; in experiment [3] it was 6.21%; in experiment [4], 3.42%; in experiment [5] it was 5.36%; in [6], 0.27%. The inhibition in experiment [7] was -1.16%; in [8] it was 3.99%; in experiment [9] it was 8.49%; in [10], 5.14%; in experiment [11], 5.42%; in [12], 6.84%. Besides, the inhibition was 7.64% in experiment [13]; 3.9% in [14]; 4.05% in experiment [15]; 3.42% in [16]; 7.37% in experiment [17]; -0.44% in experiment [18]. Moreover, the inhibition was 6.95% in [19] and 6.83% in [20].
Turning to `CC(C)COC(=O)c1ccc2c(c1)/C(=C/Nc1ccc(S(N)(=O)=O)cc1)C(=O)N2`, the inhibition is 24.6% in experiment [1]; 2.4% in experiment [2]; 35.2% in [3]; -2.43% in [4]; 6.53% in [5]; 2.21% in experiment [6]. The inhibition worked out at 5.62% in experiment [7]; 0.55% in experiment [8]; 13.9% in experiment [9]; 0.07% in experiment [10]; 4.2% in [11]; 2.35% in experiment [12]. Also, the inhibition is 24.3% in [13]; 0.51% in [14]; 20.4% in experiment [15]; 2.14% in [16]; 4.37% in experiment [17]; -4.39% in experiment [18]. Further, the inhibition in experiment [19] stood at 13.3%; in [20], 7.69%.
